Source: PubChem
CRFR2-BP antag: antagonists of CRF-binding protein/CRF-R2 receptor complex; HEK293 CRF-R2/CRF-BP, CRF-induced calcium fluorescence; inhibition, % at 11.8 µM; 350,000 compounds, 0.59% hits;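 active means inhibition of the ligand-induced calcium signal above about 50% at the single tested concentration, limit read from the data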
cardiac RTF act: increases calcium sensitivity of human cardiac regulated thin filaments. activation, % at 7.2 µM. IANBD-labeled TnC RTF fluorescence at EC20 calcium; 0% EC20 calcium, 100% full calcium. 340,000 compounds, 0.24% hits;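 active means activation above the mean over all tested compounds plus 3 SD, cut at about 30% in these data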;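 further: rise in fluorescence read as greater calcium sensitivity of cardiac thin filaments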
Cardiac RTF inh: cardiac RTF calcium desensitization; IANBD-labeled cardiac RTF, Ca2+ fluorescence; inhibition, % at 7.15 µM; 340,000 compounds, 0.12% hits; AID 493244;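 active means inhibition above the mean inhibition of all tested compounds plus 3 SD, cut at about 17% in these data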;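 further: assay run at fixed EC70 calcium of 1.6 mM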
CRFR2-BP ag: CRF-BP/CRF-R2 complex agonism | HEK293 CRF-R2/CRF-BP, calcium dye fluorescence (FLIPR); percent of saturating CRF peptide response | 350,000 compounds, 0.46% hits | activation, % at 13.2 µM;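 active means activation of at least 50%, plus an integration ratio under a set limit after plate pattern correction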;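 further: plate controls were neutral control wells without compound for no effect and CRF at EC100 for full effect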
IDE cell activ: IDE (human) activation, cell-based | P14735 | HEK cells, FAbeta-B cleavage, fluorescence polarization; 0% vehicle, 100% cell-free pure enzyme wells | activation, % at 5.96 µM | 340,000 compounds, 0.073% hits;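 active means activation above the mean of all tested compounds plus 3 SD, set per screening campaign, cut at about 17% in these data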
Target sequence (P14735 whole entry, looked up): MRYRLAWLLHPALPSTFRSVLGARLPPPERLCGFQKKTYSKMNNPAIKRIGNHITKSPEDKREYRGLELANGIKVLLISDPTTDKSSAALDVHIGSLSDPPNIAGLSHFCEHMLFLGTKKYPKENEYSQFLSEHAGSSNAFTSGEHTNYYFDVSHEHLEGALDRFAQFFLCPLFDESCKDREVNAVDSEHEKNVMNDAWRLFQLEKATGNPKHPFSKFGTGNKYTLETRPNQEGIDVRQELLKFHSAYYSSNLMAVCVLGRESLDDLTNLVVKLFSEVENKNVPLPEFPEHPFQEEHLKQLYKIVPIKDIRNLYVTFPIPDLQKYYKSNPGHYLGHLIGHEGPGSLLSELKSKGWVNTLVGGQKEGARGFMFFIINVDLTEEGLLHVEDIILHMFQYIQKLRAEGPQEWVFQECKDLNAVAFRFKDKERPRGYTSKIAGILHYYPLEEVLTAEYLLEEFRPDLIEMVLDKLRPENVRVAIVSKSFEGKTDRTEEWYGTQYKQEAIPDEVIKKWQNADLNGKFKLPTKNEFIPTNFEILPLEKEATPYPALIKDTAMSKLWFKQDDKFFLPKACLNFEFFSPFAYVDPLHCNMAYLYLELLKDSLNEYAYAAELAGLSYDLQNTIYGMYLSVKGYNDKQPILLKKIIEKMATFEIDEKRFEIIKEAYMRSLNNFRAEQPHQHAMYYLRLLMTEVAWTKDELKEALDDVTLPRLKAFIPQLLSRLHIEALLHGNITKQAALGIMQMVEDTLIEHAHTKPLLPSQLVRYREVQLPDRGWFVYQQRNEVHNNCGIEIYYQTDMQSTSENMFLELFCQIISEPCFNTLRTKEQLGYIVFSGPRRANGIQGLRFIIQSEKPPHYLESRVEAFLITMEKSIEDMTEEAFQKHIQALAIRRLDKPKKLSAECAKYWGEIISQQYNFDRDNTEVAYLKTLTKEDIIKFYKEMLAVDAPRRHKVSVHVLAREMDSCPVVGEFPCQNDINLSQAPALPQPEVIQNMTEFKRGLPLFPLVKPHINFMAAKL
IDE cell inh: inhibitors of human insulin-degrading enzyme in cells | P14735 | HEK cells, FAbetaB cleavage, fluorescence polarization | inhibition, % at 5.59 µM | 320,000 compounds, 0.41% hits;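 active means percent inhibition above the average of all tested compounds plus 3 SD, set per screening campaign, cut at about 16% in these data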;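 further: IDE supplied by intact live HEK cells; FP after avidin binding of uncleaved biotin substrate so inhibition keeps polarization high; 0% = DMSO wells and 100% = 60 µM reference IDE inhibitor Ii1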
Numbers without * were called inactive; x = not tested or not shown. Shown are actives, neighbours in structure and some others; about 1.5% of the full set was active somewhere.

SMILES	CRFR2-BP antag	cardiac RTF act	Cardiac RTF inh	CRFR2-BP ag	IDE cell activ	IDE cell inh
O=C(c1cc([N+](=O)[O-])ccc1N1CCOCC1)N1CCN(c2ccc([N+](=O)[O-])cc2)CC1	6.0	-10.7	1.1	0.7	29.6*	-15.2
COc1ccccc1-c1c(NC(=O)C(C)C)n(C)c2ccccc2c1=O	105.7*	-1.2	3.5	-0.6	2.6	-1.9
COC(=O)CC1SC(=O)NC1=Nc1ccc(OC)cc1 (centres undefined)	73.3*	4.8	-1.6	-7.9	4.1	-4.1
COc1ccc(OC)c(N(C)S(=O)(=O)c2ccc3c(c2)N(C(C)=O)CCO3)c1	1.6	2.0	-6.1	-1.2	4.2	3.3
Cc1ccc(SCC(=O)N2CCN(c3ccccn3)CC2)cc1	6.8	-0.3	-3.4	-0.5	3.4	-1.0
COCCn1c(C)cc(C(=O)CSc2ccc(NC(C)=O)cc2)c1C	-128.9	-0.7	3.8	62.4*	5.0	3.2
CCCn1c(SCC(=O)N2CC(=O)Nc3ccccc32)nc2ccccc21	-92.2	-5.2	-13.6	55.9*	3.2	-0.2
N#CCC(=O)Nc1ccc(C(=O)NNC(=O)CCN2CCN(c3ccccc3)CC2)cc1	-1.4	12.5	-14.2	2.4	-2.2	-1.3
CCCN1C(=O)/C(=C\C=C2\N(CC)c3ccccc3C2(C)C)SC1=S	-213.8	90.0*	-110.0	125.0*	-72.8	x
Cc1cccc(N(C(=O)c2nsc(Cl)c2Cl)C(C(=O)NC2CCCC2)c2ccc(O)cc2)c1C (centres undefined)	91.4*	0.1	-0.2	-3.6	-1.3	0.0
O=C(Oc1ccccc1Cl)c1ccc2c(=O)n3c(nc2c1)CCC3	-8.8	-2.6	-13.0	0.4	2.9	7.5
O=C(c1cc(C2CC2)nn1-c1ccccc1)N1CCN(S(=O)(=O)c2ccccc2)CC1	18.5	-2.6	-6.1	1.3	0.8	x
O=C(N/N=C/c1ccccc1Cl)C1CC1	76.7*	-1.0	-0.6	0.0	4.5	-4.7
COc1ccc(S(=O)(=O)NC(C)C(=O)NCc2ccccn2)cc1OC (centres undefined)	-5.8	3.2	-13.0	1.4	0.5	-0.3
Cc1nc(-c2cccnc2)sc1C(=O)Nc1ccc(C(F)(F)F)cc1	-37.6	-2.6	-5.1	-0.4	-5.2	-1.6
CC(=O)c1sc(NC(=O)C=C(C)C)nc1C	-5.1	-4.7	2.5	-3.4	0.5	-5.3
COC(=O)c1ccc(C)c(NC(=O)c2ccc(CN3CCc4ccccc4C3)cc2)c1	-16.5	-1.2	-8.1	-3.5	7.8	3.2
CC(=O)c1sc(NC(=O)C2(F)C(F)(F)C(F)(F)C(F)(F)C(F)(F)C2(F)F)nc1C	66.2*	-12.4	-1.6	49.3	-4.5	-7.4
Cc1cccc(-c2nc3c(s2)CCc2onc(-c4ccc(Br)cc4)c2-3)c1	3.2	-9.8	-0.1	-1.0	4.1	-2.2
Cc1ccc(C(=O)N(Cc2ccco2)c2c(N)n(Cc3ccccc3)c(=O)[nH]c2=O)cc1	1.6	x	x	-0.8	x	x
COc1cc(OC)cc(C(=O)N(Cc2ccco2)c2c(N)n(Cc3ccccc3)c(=O)[nH]c2=O)c1	-2.4	31.3*	-49.5	-1.0	2.0	x
COc1cc(NC(=O)c2csc(-c3ccncc3)n2)cc(C(=O)Nc2cccc(C(F)(F)F)c2)c1	18.6	-8.8	-9.8	-0.3	2.2	1.7
OCCCc1nc2n(n1)C(c1ccccc1)C=C(c1ccc(F)cc1)N2 (centres undefined)	-8.3	-1.4	-10.8	38.3	4.4	2.9
O=C(CSc1nc(N2CCOCC2)nc(N2CCOCC2)n1)Nc1ccc([N+](=O)[O-])cc1	-6.3	0.7	-5.3	6.3	23.3*	-13.9
CCN1CCN(S(=O)(=O)c2ccc(Cl)c(C(=O)N(CCc3ccccc3)Cc3ccccc3)c2)CC1	-5.2	-8.6	0.2	19.0	4.8	x
SMILES	CRFR2-BP antag	cardiac RTF act	Cardiac RTF inh	CRFR2-BP ag	IDE cell activ	IDE cell inh
COc1ccc(C2CC(C(F)(F)F)n3nc(C(=O)O)c(Cl)c3N2)cc1OC (centres undefined)	3.1	-1.3	-1.8	3.1	18.2*	-2.3
CC1CCCCC1NC(=O)CCS(=O)(=O)c1cc2c(cc1Cl)NC(=O)CO2 (centres undefined)	-13.9	-4.5	-2.0	-1.3	4.3	-1.7
CCOC(=O)c1cc2ccccc2n1CCN(CC)CC	-9.0	4.5	-1.3	74.3*	7.4	-2.6
O=C(NCc1ccc(F)c(F)c1)C1CCC(=O)N(CC2CCCCC2)C1 (centres undefined)	-12.2	-1.0	-9.1	-1.2	6.0	-0.1
Cc1ccc(SCc2ccc(C(=O)Nc3ccccc3Br)cc2)cc1	-92.7	4.0	14.8	74.2*	0.0	5.7
O=c1c2cc(Cl)ccc2nc(-c2ccc(Cl)c(Cl)c2)n1O	-51.3	0.4	-1.9	134.9*	9.8	-1.6
CC(=O)N1CCCN(Cc2nc(C3(c4ccc(C)cc4)CCCC3)no2)CC1	-15.6	-3.2	-7.5	0.6	1.9	-0.3
COc1cc2c3nnc(-c4ccc(F)cc4)c-3cn(Cc3ccc(C)cc3)c2cc1OC	-7.2	41.3*	-54.1	0.1	-5.9	-3.1
CCN(CC(=O)Nc1ccccc1C(F)(F)F)C(=O)c1ccc2[nH]c3c(c2c1)CC(C)CC3 (centres undefined)	-3.6	-28.8	-10.7	0.8	5.5	-5.9
S=C(NCc1ccccc1)Nc1ccc(Cl)cc1	57.2*	-3.5	-6.8	7.8	1.8	-1.4
Cc1ccc(NC(=O)c2cc(NC(=O)/C=C\C(=O)O)ccc2N2CCCCC2)cc1	95.4*	-1.7	1.7	0.3	1.3	0.1
COc1ccc(OC)c2c1sc(=NC(=O)C1COc3ccccc3O1)n2C (centres undefined)	82.5*	-1.7	1.6	4.6	6.1	0.9
COc1ccc(C(=O)c2ccsc2N)cc1	-3.0	64.7*	-48.9	5.9	-0.8	3.9
CC1=C/C(=N\OS(=O)(=O)c2ccccc2)C(C)=CC1=O	-89.0	1.9	1.8	68.7*	-3.6	10.8
O=[N+]([O-])c1cc(/C=N\O)ccc1Oc1ccc(F)cc1	78.9*	0.8	0.9	-0.6	3.2	3.8
CCOC(CNC(=O)CN1C(=O)COc2ccc(S(=O)(=O)N3CC(C)CC(C)C3)cc21)OCC (centres undefined)	-10.8	2.8	-6.6	-2.9	5.2	-2.3
COc1ccc(/C=C/C(=O)Nc2cc(C(F)(F)F)ccc2Cl)cc1OC	-4.6	-12.7	-3.4	-1.3	-8.5	8.5
CN(C)C(CNC(=O)CCNS(=O)(=O)c1ccccc1C(F)(F)F)c1ccccc1 (centres undefined)	-6.3	-1.4	-7.3	-0.4	1.6	2.0
CC(=O)c1sc(NC(=O)C2CCCN2S(=O)(=O)c2ccccc2F)nc1C (centres undefined)	3.4	-1.8	6.7	-2.0	2.8	-3.4
COc1ccc(NC(=O)CN(C)C(=O)CN2C(=O)C3CCCCC3C2=O)cc1 (centres undefined)	9.6	4.1	-9.3	-1.2	3.7	2.3
O=c1c2ccccc2nc(-c2ccccc2)n1O	1.2	1.2	-6.9	-0.1	-0.5	9.3
